For 10 compounds, inhibition results are on record in PubChem BioAssay AID2544 (Sanford-Burnham Center for Chemical Genomics, 2010).

The whole screen tested about 330,000 compounds, of which about 390 (0.12%) were called active. What follows is part of a selection rich in actives, with near analogues and random picks from the rest. Values without a mark were called inactive.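 Rule for the calls: active = inhibition reaching a set limit with compound at 10 µM in the primary screen (cut at about 35% in these data); inactive = the rest.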

In this assay the target is Intestinal-type alkaline phosphatase (Homo sapiens) (UniProt P09923). As to the kind of experiment: blockers of intestinal alkaline phosphatase activity – biochemical, luminescence, uHTS, primary screen (AID 2544).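 Note: plate controls were DMSO wells with enzyme for no effect and no-enzyme buffer wells for full effect.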 The settings on record: purified IAP, CDP-Star luminescence, 30 min; at 10 µM; stronger effect = higher value.
Sequence of Intestinal-type alkaline phosphatase (Homo sapiens) (P09923 whole entry, looked up): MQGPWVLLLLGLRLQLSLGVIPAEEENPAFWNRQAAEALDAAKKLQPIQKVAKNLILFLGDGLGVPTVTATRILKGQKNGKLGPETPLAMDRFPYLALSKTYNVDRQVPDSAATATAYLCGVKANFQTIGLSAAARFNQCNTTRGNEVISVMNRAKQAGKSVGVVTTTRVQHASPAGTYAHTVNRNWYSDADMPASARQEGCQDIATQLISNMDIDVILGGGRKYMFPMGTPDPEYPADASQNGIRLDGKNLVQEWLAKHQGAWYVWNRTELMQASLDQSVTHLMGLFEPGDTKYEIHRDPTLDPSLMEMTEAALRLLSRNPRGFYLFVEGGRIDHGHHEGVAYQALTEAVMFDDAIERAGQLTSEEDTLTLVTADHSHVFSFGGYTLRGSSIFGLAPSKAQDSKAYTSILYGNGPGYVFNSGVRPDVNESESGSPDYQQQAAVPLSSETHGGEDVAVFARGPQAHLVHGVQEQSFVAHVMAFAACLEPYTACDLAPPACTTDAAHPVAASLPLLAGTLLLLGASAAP
Turning to `COc1ccc(NC(=O)c2cn(CCC#N)nc2-c2ccc([N+](=O)[O-])cc2)cc1`, the inhibition is 1.2%.

For `O=C1N=c2ccccc2=C/C1=C\c1c(O)[nH]c(=S)[nH]c1=O`, the inhibition was -13%.

Turning to `O=C(OCCN1CCOCC1)C1(c2ccccc2)CCCC1`, the inhibition is -11.7%.

Turning to `CCOCCc1c(O)[nH]c(=S)[nH]c1=O`, the inhibition was 7.2%.

For the compound `COc1ccccc1N=Nc1c(O)[nH]c(=S)[nH]c1=O`, the inhibition was 37.5% (active).

Turning to `CN(c1ccccc1)c1ccc([N+](=O)[O-])c2nonc12`, the inhibition was 45.8% (active).

`Cc1ccc2c(c1)=C/C(=C\c1c(O)[nH]c(=O)[nH]c1=O)C(=O)N=2`: the inhibition was -9.3%.

With `Cc1ccc2c(c1)C1CN(C)CCC1N2C(=O)Cn1nnc(-c2ccccc2F)n1` (stereo not given), the inhibition is -5.5%.

For the compound `COc1ccc(-n2c(O)c(C(C)=Nc3ccc4c(c3)CCC4)c(=O)[nH]c2=O)cc1`, the inhibition was -16.1%.

Consider `CCN(CC)c1ccc([N+](=O)[O-])c2cccnc12`, for which the inhibition is 26.2%.

Usually inhibition stands for the change of the read-out against control, counted positive when it falls.
